# Bioassay records deposited in PubChem BioAssay by several laboratories.
# NPR2 activator = GC-B (human) receptor activation; actives 0.11% (n = 370,000); P20594; HEK293-GC-B cells, CNP EC30, cGMP TR-FRET; 0% at EC30 CNP, 100% saturating CNP; activation, % at 10 µM;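 active = activation at 10 µM reaching about 35% in either raw or pattern-adjusted values, limit read from the data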
# Target sequence (P20594 whole entry, looked up): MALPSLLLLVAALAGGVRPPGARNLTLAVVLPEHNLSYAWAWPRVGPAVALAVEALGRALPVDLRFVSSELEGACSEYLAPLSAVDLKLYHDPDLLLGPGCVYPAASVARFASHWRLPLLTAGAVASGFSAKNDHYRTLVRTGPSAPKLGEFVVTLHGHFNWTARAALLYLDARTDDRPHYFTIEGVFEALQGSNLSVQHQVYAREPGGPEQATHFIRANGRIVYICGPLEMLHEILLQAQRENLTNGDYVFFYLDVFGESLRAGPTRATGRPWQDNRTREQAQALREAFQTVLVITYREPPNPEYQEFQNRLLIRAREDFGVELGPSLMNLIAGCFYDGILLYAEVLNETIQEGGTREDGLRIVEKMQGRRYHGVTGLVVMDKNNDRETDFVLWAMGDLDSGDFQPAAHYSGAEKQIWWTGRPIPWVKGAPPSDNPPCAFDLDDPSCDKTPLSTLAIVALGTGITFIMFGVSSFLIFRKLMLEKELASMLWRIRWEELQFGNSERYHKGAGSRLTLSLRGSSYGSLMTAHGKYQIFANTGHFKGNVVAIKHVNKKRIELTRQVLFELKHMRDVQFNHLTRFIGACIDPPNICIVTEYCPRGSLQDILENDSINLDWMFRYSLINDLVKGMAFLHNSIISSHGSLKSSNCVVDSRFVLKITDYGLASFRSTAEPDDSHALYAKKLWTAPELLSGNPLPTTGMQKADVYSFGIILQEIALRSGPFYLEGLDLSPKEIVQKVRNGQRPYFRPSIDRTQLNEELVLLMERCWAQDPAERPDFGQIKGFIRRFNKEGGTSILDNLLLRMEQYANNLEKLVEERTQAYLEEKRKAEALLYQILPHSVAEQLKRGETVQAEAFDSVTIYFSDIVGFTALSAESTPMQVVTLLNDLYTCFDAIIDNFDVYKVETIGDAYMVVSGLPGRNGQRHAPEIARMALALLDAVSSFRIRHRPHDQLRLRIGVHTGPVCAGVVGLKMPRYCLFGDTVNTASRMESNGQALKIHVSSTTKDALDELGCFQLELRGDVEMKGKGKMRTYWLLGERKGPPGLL
# Efflux pump inh = antifungal efflux pump inhibition, Nile Red retention; S. cerevisiae Candida pump triplex; inhibition, % at 10 µM; actives 0.44% (n = 330,000);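 active = plate passing quality check with inhibition over a set limit, or well fluorescence over plate mean plus 4 SD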;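 note: Nile Red retained in pooled yeast measured as flow cytometry median fluorescence; 0% = buffer negative control and 100% = Enniatin B positive control; higher means more Nile Red kept so more efflux inhibition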
# TAG inh = reduces triacylglycerol accumulation in H9c2 cells; Nile Red lipid (TAG) fluorescence; cells loaded with 200 µM oleic acid; inhibition, % at 12.5 µM; actives 0.66% (n = 230,000);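 active = pattern-corrected inhibition of lipid staining of at least 50% with the nuclear-stain viability signal not falling by more than 50%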;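 note: 0% = DMSO wells and 100% = triacsin C control wells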
# NPR1 activator = GC-A (human) enzyme activation; P16066; HEK293 GC-A cells, cGMP TR-FRET, EC30 ANP; 0% at EC30 ANP, 100% saturating ANP; activation, % at 10 µM; actives 0.14% (n = 370,000); AID 1671463; in the data active = activation above about 40%
# Bfl-1 A1 inh = inhibitors of the anti-apoptotic protein A1, read as caspase activation; MEF A1-2A-BIM cells, Caspase-Glo 3/7 luminescence, 3 h; percent of clofoctol response, vehicle zero; caspase activation, % (test concentration not listed); actives 0.066% (n = 330,000); AID 2462;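 active = over half of replicate activation scores above 10%, or exactly half above 10 with the replicate mean above 10; inconclusive = replicate mean below 10 yet half the replicates above 10; inactive = over half of replicates below 10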
# HSV augment = HSV replication enhancement. AID 1956. actives 0.005% (n = 220,000). maximum fold increase. HSV replication augmentation in cells, fold increase; in the data active = maximum fold increase above about 1.5; inconclusive = no clear call, values can overlap the other calls; tested in PC3 cells
# Numbers without * were called inactive; i = inactive; ? = inconclusive; . = no result given; ! = not active in a repeat. The list is not random: actives were taken first. Their share in the collection is about 1%.
SMILES,NPR2 activator,Efflux pump inh,TAG inh,NPR1 activator,Bfl-1 A1 inh,HSV augment
COC(=O)c1cc(-c2cccc(C(C)C)c2)c(=O)n2c1CCC2,-6,.,.,-3,.,.
Oc1cc(NCCN2CCOCC2)cc2cccnc12,-7,0,74*,-4,0,.
CCC(=O)Nc1nonc1-c1nc2ccccc2n1Cc1ccccc1,23,0,-30,21,0,i
CCNC(=S)N/N=C/c1cn(Cc2ccc(F)cc2)c2ccccc12,42*,-2,.,35,0,.
O=C(Nc1ccc(F)cc1F)C1CCCN1S(=O)(=O)c1cccnc1 (centres undefined),-2,.,.,2,.,.
O=C(Cn1c(-c2cncs2)nc2ccccc21)N1CCCCC1,-2,.,.,7,.,.
Cc1cc(Cl)ccc1OCC(=O)OCC(=O)c1c(N)n(C)c(=O)n(C)c1=O,-3,0,-10,1,16*,.
COc1ccc(C(C(=O)NC(C)(C)C)n2c(COc3ccc(C)cc3)nc3ccccc32)cc1 (centres undefined),-19,.,.,-20,.,.
C#CCN1CC(N(C)CCO)CS1(=O)=O (centres undefined),-3,.,.,3,.,.
CCOc1cc(CNCCc2ccc(S(N)(=O)=O)cc2)ccc1OCc1ccc(Cl)cc1,-24,0,67*,-25,1,i
CCOc1ccc2nc(-c3ccccc3)[nH]c2c1,3,0,50*,5,-7,i
COc1ccc(-c2csc3nc(-c4ccccc4OC)oc(=O)c23)cc1,6,0,.,42*,0,i
COC(=O)c1sc(-c2ccc(Cl)cc2)cc1NC(=O)/C=C/C(=O)O,-9,0,23,47*,-1,i
COc1cccc(CNC(=O)C2CCCN(c3ncccn3)C2)c1OC (centres undefined),4,.,.,-1,.,.
CC(CCC(C)C(C)(C)C)[C@@H]1CC[C@H]2C3C[C@H](OS(O)(=S)=S)[C@H]4C[C@H](OS(O)(=S)=S)[C@@H](OS(O)(=S)=S)C[C@]4(C)[C@H]3CC[C@]12C (some centres undefined) (tested in a mixture with another compound),.,2.1*,25,.,0,.
O=C(COC(=O)c1cccc(S(=O)(=O)N2CCCC2)c1)Nc1ccc(Cl)cc1,97*,.,4,0,.,.
COc1ccc(CC(=O)Nc2cccc(S(=O)(=O)N3CCCC3)c2)cc1OC,3,0,-12,-1,0,.
Cc1nn(-c2ccccc2)c(C)c1/C=N/NC(=O)c1cc(-c2ccccc2)n[nH]1,2,0,56*,1,0,i
Cn1cnc([N+](=O)[O-])c1Sc1nc(N)nc2c1ncn2Cc1ccccc1,44*,.,0,36,.,.
CCN(CC)C(=O)CC[C@@H]1CC[C@]2(CCCN(Cc3cccnc3)C2)O1,-2,.,.,2,.,.
O=C(C1CCCCC1)n1ccc2ccc(-c3ccc4ccn(Cc5ccccc5)c4c3)cc21,-5,.,.,-3,.,.
CC(C)C[C@@H]1NC(=O)[C@H]2C[C@]3(c4ccccc4)c4ccccc4N[C@H]3N2C1=O,-9,.,.,-1,.,.
COc1ccc(NC(=O)/C(Cl)=C(/Cl)S(=O)Cc2ccc(Cl)cc2)cn1 (centres undefined),-20,.,88*,-49,.,i
CCOC(=O)c1c(NC(=O)CN(C)C)sc(C(=O)N(CC)CC)c1C,6,0,10,5,1,i
O=C(N/N=C/c1ccccc1O)c1ccc2c(c1)OCO2,3,0,.,0,-6,.
SMILES,NPR2 activator,Efflux pump inh,TAG inh,NPR1 activator,Bfl-1 A1 inh,HSV augment
Cn1c(N)c(C(=O)Nc2cccc(Cl)c2)c(=O)n(C)c1=O,-6,0,.,47*,-1,.
CCCCCCCCN1C(=O)[C@@H](CC(=O)N2CCC(c3ccccc3)CC2)C[C@@]2(C(=O)OC)C1=C[C@H](COCc1ccccc1)O[C@@H]2C,9,.,.,-5,.,.
CCN1C(=S)N[C@@H](c2cccs2)C(C(=O)OC)=C1C,35*,0,13,29,1,.
Cc1ccc(NC(=O)c2ccc(N/N=C/c3cccc(O)c3)c([N+](=O)[O-])c2)cc1,-7,0,60*,-7,36*,i
N#C/C(=C(/O)c1ccc([N+](=O)[O-])o1)c1nc2ccccc2[nH]1,-2,0,78,-7,-5,.
Cc1nc(SCc2nc3c([N+](=O)[O-])cccc3[nH]2)c2oc3ccccc3c2n1,.,0,4,.,17*,.
COC(=O)c1ccc(C(=O)OC)c(NC(=O)CN2CCN(c3ccccc3)CC2)c1,0,0,.,0,.,i
Cc1cccc(CS(=O)(=O)c2ncc(Cl)c(C(=O)Nc3nnc(C(C)C)s3)n2)c1,.,0,.,.,8.1*,.
CCOC(=O)CC[C@@H]1CC[C@]2(CCCN(S(=O)(=O)C3CCCCC3)C2)O1,-1,.,.,-1,.,.
CC1=CC(C)(C)N2C(=O)C3(NCCc4c3[nH]c3ccccc43)c3cc(C)cc1c32 (centres undefined),-5,0,68*,-11,2,i
COC(=O)C1CN(Cc2ccc(F)cc2)CCS(=O)(=O)N1Cc1ccccc1 (centres undefined),-6,.,.,-3,.,.
O=C(Nc1nc2c(Cl)ccc(Cl)c2s1)C1CC1,-6,0,-1,61*,0,.
C=CCn1c(SCC(=O)Nc2ccccc2-c2ccccc2)nnc1-c1ccc(Cl)cc1,3,.,.,-8,.,.
Cc1ccc(-c2nc3ncccn3c2Nc2ccc3c(c2)OCCO3)cc1,44*,0,4,41*,-1,i
COCCCn1c(=S)[nH]c2sc3c(c2c1=O)CCCC3,-3,0,.,-4,1,.
COc1cccc(Cn2cc(COC(=O)N3CCCC3)nn2)c1,-1,.,.,3,.,.
CNC(=O)Nc1ccc(C2SCCS2)cc1,1,0,6,0,-2,i
COc1cc(C2NCCc3c2[nH]c2ccccc32)ccc1OC(C)C (centres undefined),2,0,.,-4,1,i
CN[C@H]1C[C@H]2c3[nH]c4cccc(-c5ccccc5)c4c3CCN2C[C@H]1[C@H](C)O,-5,.,.,0,.,.
CCn1c(C)c(C(C)=O)c(N2CCN(c3ccccc3)CC2)nc1=S,6,0,3,-2,0,i
Cc1ccc(C(=O)N/C(=C\c2ccc(-c3ccccc3[N+](=O)[O-])o2)C(=O)NCCN(C)C)cc1,-9,0,57*,-6,1,.
CC(C)N=C(NS(=O)(=O)c1ccccc1)C(Cl)(Cl)Cl,-3,0,52*,2,0,i
Fc1ccc([C@@H]2CCNC[C@H]2COc2ccc3c(c2)OCO3)cc1,-21,0,52*!,-28,0,i
COc1cccc(CNC(=O)COC(=O)CNC(=O)c2ccc(-c3ccccc3)cc2)c1,8,0,17,47*,.,.
Cc1ccc(S(=O)(=O)N2CCCC(C(=O)NCc3ccco3)C2)cc1 (centres undefined),-2,.,.,0,.,.
